Measurements taken from PubChem BioAssay (NCATS).
Results filed as inconclusive are left out. The source made the active and inactive calls. Calls come from the whole dose curve; as a rule, active = well fitted inhibition curve with a large enough effect; inconclusive = small, poorly fitted or top-dose-only effect; inactive = flat fitted curve, though single readings scatter.

What was measured:
[1] = Drug repurposing screens with cells derived from glioblastoma tumor samples (AID 1345199); conditions: GBM patient neurospheres viability, ATP luminescence, 48 h; note: nearly all actives have a fitted effect of over 40% in size
Outline: (§1)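 Primary testing used CD133+ neurospheres from four GBM patients, seven concentrations, 48 h exposure and ATP-based viability; confirmation added three slower-growing patient lines.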

astro = control astrocytes; assay: as above; conditions: viability, ATP luminescence, 48 h; series mostly up to 45.9 µM
Outline: as §1

[2] = at 45.9 µM (top of the series), tumour line B
[3] = at 45.9 µM (top of the series), tumour line D
[4] = at 46.1 µM (top of the series), tumour line C
[5] = at 46 µM (top of the series), tumour line A
[6] = at 20 µM (top of the series), tumour line C
[7] = at 21.2 µM (top of the series), tumour line B
[8] = at 21.2 µM (top of the series), tumour line D
% is set by controls: 0 for no effect and ±100 for the full control effect; potency is the fitted concentration of half-maximal effect.

CCc1ccc(S(=O)(=O)O)cc1
inactive: activity, negative = cell killing [1, 2] 3.64% | activity, negative = cell killing [1, 3] -9.65% | activity, negative = cell killing [1, 4] -22.1% | Potency (astro)

S=C1SCN(Cc2ccccc2)CN1Cc1ccccc1
active: Potency ([1]; tumour line A) 11.2 µM
inactive: activity, negative = cell killing [1, 3] -15% | activity, negative = cell killing [1, 4] -9.54% | Potency (astro)

CCC[C@@H]1C[C@@H](C(=O)N[C@@H]([C@H]2O[C@H](SC)[C@H](O)[C@@H](O)[C@H]2O)[C@H](C)Cl)N(C)C1
inactive: activity, negative = cell killing [1, 2] 1.77% | activity, negative = cell killing [1, 3] -7.32% | activity, negative = cell killing [1, 5] -25.1% | Potency (astro)

c1ccc2c(c1)OCC(CN1CCCCC1)O2 (stereo not given)
inactive: activity, negative = cell killing [1, 2] 0.315% | activity, negative = cell killing [1, 3] -10.7% | activity, negative = cell killing [1, 4] -13% | Potency (astro)

O=C(CCCN1CCC(C(=O)c2ccc(F)cc2)CC1)c1ccc(F)cc1
inactive: activity, negative = cell killing [1, 2] -22% | activity, negative = cell killing [1, 4] -4.95% | Potency (astro)
active: Potency ([1]; tumour line A) 8.91 µM

COc1cc(S(C)=O)ccc1-c1nc2ncccc2[nH]1 (stereo not given)
inactive: activity, negative = cell killing [1, 2] -1.29% | activity, negative = cell killing [1, 3] -12% | activity, negative = cell killing [1, 4] -12.6% | Potency (astro)

C[C@H](O)CN(C)C
inactive: activity, negative = cell killing [1, 2] -3.73% | activity, negative = cell killing [1, 3] -16.1% | activity, negative = cell killing [1, 4] -13.2% | Potency (astro)

C[C@@H](O)[C@H]1C(=O)N2C(C(=O)[O-])=C(SC3Cn4cnc[n+]4C3)[C@H](C)[C@H]12 (stereo not given in full)
inactive: activity, negative = cell killing [1, 2] -14.6% | activity, negative = cell killing [1, 3] -27.3% | activity, negative = cell killing [1, 4] -6.91% | Potency (astro)

CNCC(=O)N[C@@H](CCCN=C(N)N)C(=O)N[C@H](C(=O)N[C@@H](Cc1ccc(O)cc1)C(=O)N[C@H](C(=O)N[C@@H](Cc1cnc[nH]1)C(=O)N1CCC[C@H]1C(=O)N[C@@H](C)C(=O)O)C(C)C)C(C)C
inactive: activity, negative = cell killing [1, 2] -7.12% | activity, negative = cell killing [1, 3] -7.19% | activity, negative = cell killing [1, 4] -6.49% | Potency (astro)

CCOc1ccc(NC(=S)Nc2ccc(OCC)cc2)cc1
inactive: activity, negative = cell killing [1, 2] -13.1% | activity, negative = cell killing [1, 3] -11.1% | activity, negative = cell killing [1, 4] -27.8% | Potency (astro)

CC1CCCC(C)N1NC(=O)c1ccc(Cl)c(S(N)(=O)=O)c1 (stereo not given)
inactive: activity, negative = cell killing [1, 6] -19.6% | activity, negative = cell killing [1, 7] -10.8% | activity, negative = cell killing [1, 8] -17.6% | Potency (astro)

O=c1[nH]c(=O)n([C@H]2C[C@H](O)[C@@H](CO)O2)cc1/C=C/Br
inactive: activity, negative = cell killing [1, 2] -10.7% | activity, negative = cell killing [1, 3] -3.23% | activity, negative = cell killing [1, 4] -17.1% | Potency (astro)

CC(=NCc1ccccc1)c1ccccc1O
inactive: activity, negative = cell killing [1, 2] -12.5% | activity, negative = cell killing [1, 3] -14.9% | activity, negative = cell killing [1, 4] 6.85% | Potency (astro)

O=[N+]([O-])O[C@@H]1CO[C@H]2[C@@H]1OC[C@@H]2O
inactive: activity, negative = cell killing [1, 2] -16.9% | activity, negative = cell killing [1, 3] -5.25% | activity, negative = cell killing [1, 5] -36.5% | Potency (astro)

CC1CCCCN1CCCOC(=O)c1ccccc1 (stereo not given)
inactive: activity, negative = cell killing [1, 2] -12.2% | activity, negative = cell killing [1, 3] -13.7% | activity, negative = cell killing [1, 4] -1.82% | Potency (astro)

CO[C@H]1O[C@@H]2O[C@@]3(C)CC[C@H]4[C@H](C)CC[C@@H]([C@H]1C)[C@@]24OO3
inactive: activity, negative = cell killing [1, 2] -14.7% | activity, negative = cell killing [1, 3] 1.49% | activity, negative = cell killing [1, 4] -10.2% | Potency (astro)

NC(N)=NCC1COc2ccccc2O1 (stereo not given)
inactive: activity, negative = cell killing [1, 2] -11.5% | activity, negative = cell killing [1, 3] -28.1% | Potency (astro)
active: Potency ([1]; tumour line A) 35.5 µM

CCCCC/C=C\C/C=C\C/C=C\CCCCC(=O)O
inactive: activity, negative = cell killing [1, 2] -11.2% | activity, negative = cell killing [1, 3] 2.8% | activity, negative = cell killing [1, 4] 1.83% | Potency (astro)

Nc1ncnc2c1ncn2CCOCP(=O)(O)O
inactive: activity, negative = cell killing [1, 2] 2.17% | activity, negative = cell killing [1, 3] -1.17% | activity, negative = cell killing [1, 4] -21.5% | Potency (astro)

O=C(O)COc1ccc(CCNS(=O)(=O)c2ccccc2)s1
inactive: activity, negative = cell killing [1, 2] -8.15% | activity, negative = cell killing [1, 3] -13.5% | activity, negative = cell killing [1, 4] -21.9% | Potency (astro)

CC(C)(COP(=O)(O)OP(=O)(O)OC[C@H]1O[C@@H](n2cnc3c(N)ncnc32)[C@H](O)[C@@H]1OP(=O)(O)O)C(O)C(=O)NCCC(=O)NCCS (stereo not given in full)
inactive: activity, negative = cell killing [1, 2] -4.74% | activity, negative = cell killing [1, 3] -6.02% | activity, negative = cell killing [1, 5] -28.8% | Potency (astro)

CC(C)CN(C[C@@H](O)[C@H](Cc1ccccc1)NC(=O)O[C@@H]1CCOC1)S(=O)(=O)c1ccc(N)cc1
inactive: activity, negative = cell killing [1, 2] -6.03% | activity, negative = cell killing [1, 3] -14.3% | activity, negative = cell killing [1, 4] -3.48% | Potency (astro)

O=C(O)c1ccc(OCCn2ccnc2)cc1
inactive: activity, negative = cell killing [1, 2] -11.4% | activity, negative = cell killing [1, 3] -25.4% | activity, negative = cell killing [1, 4] -11.9% | Potency (astro)

NC(=O)c1cc[n+](CC2=C(C(=O)O)N3C(=O)[C@@H](NC(=O)C(c4ccccc4)S(=O)(=O)[O-])[C@H]3SC2)cc1 (stereo not given in full)
inactive: activity, negative = cell killing [1, 6] 7.27% | activity, negative = cell killing [1, 7] -0.0366% | activity, negative = cell killing [1, 8] -7.97% | Potency (astro)

CO[C@H]1C[C@H](O[C@@H]2/C(C)=C/C[C@@H]3C[C@@H](C[C@]4(CC[C@H](C)[C@@H](C5CCCCC5)O4)O3)OC(=O)[C@@H]3C=C(C)/C(=N/O)[C@H]4OC/C(=C\C=C\[C@@H]2C)[C@]43O)O[C@@H](C)[C@@H]1O
active: Potency ([1]; tumour line A) 10 µM | Potency ([1]; tumour line D) 20 µM
inactive: activity, negative = cell killing [1, 4] -8.72% | Potency (astro)
